Here are results for 40 compounds from PubChem BioAssay (EPA / NIEHS).

Calls of active or inactive are those of the source. How the source made its calls: active means hit-call score of the fitted dose curve at least 0.9, where 1 is the maximum; inactive means score below 0.9.

The nature of this assay: ATG_NRF2_ARE_CIS: Attagene CIS-FACTORIAL HepG2 Assay for human Nuclear Factor Erythroid 2 Related Factor 2 (NFR2) response to Antioxidant Response Elements (ARE) (AID 2282992).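 On AC50: reporter mRNA level measured by RT-PCR and capillary electrophoresis fluorescence.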 Particulars: HepG2 Attagene ARE/NRF2 reporter, transcription factor activity; actives raise or lower the signal. A digest of the protocol:
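Transient MRTU transfection of HepG2; 24 h compound exposure; TriZol RNA, RT with oligo(dT), PCR, 6-FAM primer extension, HpaI cut, CE. Bidirectional fit vs DMSO.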
In the case of `O=C(O)c1cc(Cl)cc([N+](=O)[O-])c1Cl`, the compound was classed as inactive.
`CCCCCCCCCCOC(C)=O`: the outcome was inactive.
Broadly, the AC50 is the concentration giving half of the maximal activity seen. As to `Cc1ccc2c(c1)C(=O)c1ccccc1C2=O`, the AC50 is 10.5 µM (active).
The same measure, in the same setting: the figure for `CCC(C)OC(=O)c1ccc(O)cc1` (stereo not given) is 100 µM (active).
Regarding `CCN(CCO)c1cccc(C)c1`, the compound was classed as inactive.
As to `Nc1ccc(N=Nc2ccccc2)c(N)n1`, the AC50 is 15.3 µM (active).
`CC(C)(C)c1ccc(OC(=O)c2ccccc2O)cc1`: the compound was classed as inactive.
`COC(=O)/C=C\C(=O)O`: the AC50 is 43.3 µM (active).
As for `CC(=O)OCCC1CCCCC1`, the outcome was inactive.
On to `O=C(O)c1ccccc1Nc1cccc(C(F)(F)F)c1`, for which the AC50 was 27.3 µM (active).
For `O=C1OC(=O)c2cc(Oc3ccc4c(c3)C(=O)OC4=O)ccc21`, the compound was called inactive.
In the case of `O=C(Nc1cccc(C(F)(F)F)c1)c1cc(Br)cc(Br)c1O`, the AC50 was 0.851 µM (active).
In the case of `COc1cc(C)ccc1C(C)C`, the outcome was inactive.
Same read-out and setting: the entry for `CCCCCCCCCCc1ccccc1` is “inactive”; for `FC(F)(F)C(=NOCC1OCCO1)c1ccc(Cl)cc1` it is “inactive”.
`O=C(Oc1ccccc1)c1ccc2ccccc2c1O`: the AC50 was 18.3 µM (active).
On to `O=C1C=CC(=O)O1`, for which the result was inactive.
As to `O=C1c2ccccc2C(=O)C1c1nc2ccccc2c(Br)c1O`, the AC50 was 1.83 µM (active).
Same read-out and setting: the figure for `O=c1[nH]nc(-c2ccc([N+](=O)[O-])o2)o1` is 61.3 µM (active).
For the compound `CC=CCO`, the compound was classed as inactive.
In the case of `CC(C)=CCC[C@H](C)CCO`, the compound was classed as inactive.
Same read-out and setting: the entry for `Cc1cc(C)c(C(=O)O)c(C)c1` is “inactive”.
Still for that read-out and setting: the entry for `CCCCCCCC(C)=O` is “inactive”.
In the case of `c1ccc(CCCc2ccncc2)cc1`, the AC50 was 45.4 µM (active).
On the same count and under the same terms, the figure for `CC=C1CC2C=CC1C2` (stereo not given) is 45.9 µM (active); for `Cc1cc(O)c(Cl)c(C)c1Cl` it is 33.4 µM (active); for `C=CC(=O)OCCC(=O)O` it is 43.2 µM (active).
Consider `OC1CCCCCCCCCCC1`, for which the result was inactive.
Same read-out and setting: the entry for `CC(C)=CC1CC(C)CCO1` (stereo not given) is “inactive”.
Still for that read-out and setting: the entry for `CCOCC(=O)O` is “inactive”; for `CC1(C)S[C@@H]2[C@H](NC(=O)COc3ccccc3)C(=O)N2[C@H]1C(=O)O` it is “inactive”; for `CC(=O)NS(=O)(=O)c1ccc(N)cc1` it is “inactive”.
The same measure, in the same setting: the entry for `CCCOCCOCCOCCO` is “inactive”; for `C=C1C2CCC(C2)C1(C)C` (stereo not given) it is “inactive”.
With `C=CC(C)(CCC=C(C)C)OC(=O)C(C)C` (stereo not given), the AC50 is 100 µM (active).
On to `CCCCCCCCCCCCCOP(=O)(O)O`, for which the compound was called inactive.
On the same count and under the same terms, the entry for `O=S(=O)(O)c1ccccc1C=Cc1ccc(-c2ccc(C=Cc3ccccc3S(=O)(=O)O)cc2)cc1` is “inactive”.
Still for that read-out and setting: the entry for `Cc1cc(C)c(C)cc1C` is “inactive”.
For `CC(=O)C=CC1C(C)=CCC(C)C1(C)C` (stereo not given), the AC50 was 27.8 µM (active).
On the same count and under the same terms, the figure for `NCCCN1CCN(CCCN)CC1` is 81.2 µM (active).
